Laboratory results from PubChem BioAssay AID940 (Emory University Molecular Libraries Screening Center, 2007).
Where “and” joins values, the source holds several entries; their conditions need not be identical. Equal entries are not always repeated. The whole screen tested about 260,000 compounds, of which about 2,200 (0.85%) were called active. This is one part of a sample in which actives are shown more often than they occur. A number with no mark means an inactive call.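 Rule for the calls: active = compounds whose cAMP rise, as percent of the full-agonist control response, exceeds 60; inactive = the rest.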

Target: Prostaglandin E2 receptor EP2 subtype (Homo sapiens) (UniProt P43116)
Assay: modulation of human EP2 prostaglandin signaling – cell-based, HTRF cAMP, PGE2 stimulation, primary screen (AID 940);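 note: rat C6 glioma line stably carrying human EP2 under a CMV promoter; the protocol text gives 20 µM as final concentration; 100% = response of wells given 1 µM PGE2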
Conditions: EP2-expressing cells, cAMP HTRF FRET, PGE2 co-stimulation; at 25 µM; stronger effect = higher value

Sequence of Prostaglandin E2 receptor EP2 subtype (Homo sapiens) (P43116 whole entry, looked up): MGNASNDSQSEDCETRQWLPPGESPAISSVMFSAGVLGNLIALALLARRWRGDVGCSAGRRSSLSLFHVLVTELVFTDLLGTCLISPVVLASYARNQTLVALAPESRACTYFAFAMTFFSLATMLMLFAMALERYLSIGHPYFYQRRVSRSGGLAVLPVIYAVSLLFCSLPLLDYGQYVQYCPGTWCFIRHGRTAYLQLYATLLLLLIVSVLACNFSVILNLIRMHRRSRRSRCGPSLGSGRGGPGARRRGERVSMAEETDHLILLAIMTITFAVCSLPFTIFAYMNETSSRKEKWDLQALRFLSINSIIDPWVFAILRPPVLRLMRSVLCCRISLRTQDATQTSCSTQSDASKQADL

| Compound | induction |
| --- | --- |
| Cc1nn(CC(=O)NC2CCCC2)c(=O)c2cc3sccc3n12 | 1.55% |
| COc1ccc(-c2nc(SCC(=O)O)n[nH]2)cc1 | -21.9% |
| O=C(N/N=C/c1ccc(OCc2ccccc2)cc1)c1ccc(O)cc1 | -46.8% |
| Cc1ccc2cc(CN(Cc3ccccc3)C(c3nnnn3C3CCCCC3)C(C)C)c(=O)[nH]c2c1C (stereo unspecified) | 45.6% |
| CCNc1nc(C)c([N+](=O)[O-])c(C)c1C#N | 68.9% (active) |
| O=C(COC(=O)c1ccccc1)Nc1ccccc1Sc1ccccc1 | 68.5% (active) |
| Cc1cc(C)c2[nH]c(=O)c(CN(Cc3ccco3)C(c3nnnn3C3CCCCC3)C(C)C)cc2c1 (stereo unspecified) | 25.3% |
| CCC(c1nnnn1C(C)(C)C)N(Cc1ccccc1)Cc1cc2ccc(C)cc2[nH]c1=O (stereo unspecified) | 12.1% |
| CCOc1ccc2[nH]c(=O)c(C(c3nnnn3CCOC)N3CCN(C)CC3)cc2c1 (stereo unspecified) | -18.3% |
| Cc1ccc(C(=O)c2c(NC(=O)c3ccccc3)sc(C)c2C)cc1 | 8.95% |
| Cc1cc(-c2cccs2)nc(-n2cccc2)n1 | 62.7% (active) |
| Cc1cc(C#N)c(SCC(N)=O)nc1-c1ccc(F)cc1 | 65.8% (active) |
| CCOc1ccc2nc(Nc3nc(C)c(C(C)=O)c(C)n3)nc(C)c2c1 | -18.1% |
| Cc1ccc(NC(=S)N(Cc2ccco2)C(C)c2cccs2)cc1 (stereo unspecified) | 44.2% |
| FC(F)(F)c1cccc(-c2cc3ccccc3nc2N2CCCC2)c1 | 65.5% (active) |
| CN1CC(c2ccccc2)C2(CCN(Cc3ccccc3)CC2)C1 (stereo unspecified) | -9.74% |
| CCOC(=O)C1=C(CN2CCc3ccccc32)NC(=O)NC1c1cccc([N+](=O)[O-])c1 (stereo unspecified) | 64.5% (active) |
| CCN1CCCC1CN(Cc1cc2cc(OC)c(OC)cc2[nH]c1=O)C(=O)Nc1ccccc1Cl (stereo unspecified) | -41.6% |
| COc1ccc2[nH]c(=O)c(CN(CCCO)C(=S)NCCCN(C)C)cc2c1 | -11.3% |
| Cc1cccc2cc(CN(Cc3cccs3)Cc3nnnn3C3CCCCC3)c(=O)[nH]c12 | 70.9% (active) |
| CC(C)Cc1nc(N2CCOCC2)c(C#N)c2c1CCC2 | 64% (active) |
| CCN(CC)C(=O)CSc1nc2c(C)c(C)ccc2cc1C#N | 27.6% |
| COC(=O)c1ccc(S(=O)(=O)NCc2ccccc2)n1C | 70.4% (active) |
| COc1cc(-c2nc3cnccn3c2NCC2CCCO2)ccc1O (stereo unspecified) | -29.6% |

| Compound | induction |
| --- | --- |
| CN(C(=O)C1CCCCC1)c1nc(-c2ccc(Cl)cc2)cs1 | -0.87% |
| CCc1nn(CC(=O)NCc2cccnc2)c(=O)c2cc3ccsc3n12 | 1.61% |
| CCn1c2cc(C)sc2c2cnn(CC(=O)Nc3ccc(F)cc3)c(=O)c21 | -32.1% |
| NC(=O)COc1ccc(C23CC4CC(CC(C4)C2)C3)cc1 | 87.8% (active) |
| CC1(C)CCCC2(C)C3C1[C@@H](O)C2(C)C[C@H]3O (stereo partly specified) | 15.3% |
| COc1ccccc1NC(=O)COc1ccc(/C=C/C2=CCN(C)CC2)cc1OC | -73.1% |
| O=C(CSc1nc(-c2ccco2)cc(C(F)(F)F)n1)Nc1ccc(Cl)cc1Cl | -110% |
| Cc1cc(C)nc(Nc2cc([N+](=O)[O-])ccc2C)n1 | -8.66% |
| O=c1c2ccccc2c(-c2ccc(Br)cc2)nn1Cc1ccccc1 | 71.6% (active) |
| Cc1occc1-c1nnc(SCC(=O)Nc2ccc3c(c2)OCO3)n1Cc1ccco1 | 25.1% |
| CCN(CC)CCN(Cc1cc2cccc(C)c2[nH]c1=O)C(=S)NCCOC | -15.8% |
| CCN1CCN(C(=O)[C@H]2C[C@@H](c3ccc(OC)c(OC)c3)NS(=O)(=O)N2C)CC1 | -8.26% |
| O=C(CSc1nc2ccccc2c(=O)n1Cc1ccco1)Nc1ccccc1Cl | 67.4% (active) |
| COc1ccc(CN2CCCCC2C)cc1OC (stereo unspecified) | 1.32% |
| COc1cc(-c2nnc(SCC(=O)N3CCC(C)CC3)o2)cc(OC)c1OC | -36.6% |
| COc1cccc(CN2CCN(C(=O)CCn3nnc4ccccc43)[C@@H](C)C2)c1 | -13.9% |
| O=C(NCCc1ccco1)c1nn(Cc2ccccc2)c(=O)c2ccccc12 | 44.9% |
| COc1ccc(CN(Cc2cn[nH]c2-c2ccc(O)cc2)CC2CCCO2)cc1 (stereo unspecified) | 18.7% |
| O=C(CS(=O)(=O)c1cn(Cc2cccc(F)c2)c2ccccc12)N1CCCCC1 | -10.4% |
| C=CCNc1nc(-c2sc(NC(=O)c3ccccc3)nc2C)cs1 | -131% |
| CC(=O)c1c(-c2ccccc2)c2ccccc2[nH]c1=O | 7.65% |
| Cc1ccc2c(c1)C(=O)CC1(CCN(C(=O)N3CCOCC3)CC1)O2 | -15.2% |
| CCC(C)NC(=O)CSc1nc2cc3c(cc2cc1C#N)OCCO3 (stereo unspecified) | 33.9% |
| COc1cc(C2C(C#N)=C(N)Oc3c2c(C)nn3-c2ccccc2)ccc1OCC#N (stereo unspecified) | -22.9% |

| Compound | induction |
| --- | --- |
| Cc1cccc2cc(CN(Cc3cccs3)C(c3nnnn3C3CCCC3)C(C)C)c(=O)[nH]c12 (stereo unspecified) | 63.3% (active) and 74.3% (active) |
| O=C(NCc1nc(-c2cccnc2)n[nH]1)C(c1ccccc1)C1CCCCC1 (stereo unspecified) | 24.6% |
| Cc1cc2c(cc3c(=O)n(CC(=O)N(Cc4ccncc4)C4CC4)nc(C)n32)s1 | 41.2% |
| COc1ccc(C2CC(c3cccs3)=Nc3ccccc3S2)cc1OC (stereo unspecified) | 61.9% (active) |
| CC(=O)c1ccc2c(ccc3ccccc32)c1 | -39.4% |
| CCCc1nn(CC(=O)NC2CC2)c(=O)c2cc3ccsc3n12 | -12% |
| Cc1cc2c(s1)c1cnn(CC(=O)NC(C)C)c(=O)c1n2C | -39.8% |
| COc1cccc(-c2ccc(NS(=O)(=O)c3ccc4c(c3)CCC(=O)N4)cc2)c1 | -97.5% |
| Cc1sc2ncnc(NCC(=O)O)c2c1C | 2.64% |
| COc1ccc2c(c1)C(C)=CC(C)(C)N2C(=O)Nc1ccccc1 | 43% |
| O=C(Nc1ccccc1F)c1ccccc1-c1ccccc1 | 33.6% |
| COC(=O)CSc1nc2c(c(C3CC=CCC3)c1C#N)CCC2 (stereo unspecified) | 68.1% (active) |
| CN(C)CCCn1c(SCCN2C(=O)c3ccccc3C2=O)nc2ccccc2c1=O | -26% |
| c1ccc(C(c2ccccc2)N2CCN(Cc3nnnn3C3CCCCC3)CC2)cc1 | 56.5% |
| O=C(c1cc2sccc2n1Cc1ccc(F)cc1)N1CCc2ccccc21 | 63% (active) |
| COc1ccc(N(C(C)C(=O)N2CCN(C)CC2)S(C)(=O)=O)cc1 (stereo unspecified) | -14.6% |
| CC(C)NC(=S)NN=C1CCCCCCCCCCC1 | 68.3% (active) |
| CCC(C)(C)n1nnnc1CN(Cc1ccc(F)cc1)Cc1cc2cc(C)cc(C)c2[nH]c1=O | 29.1% |
| Clc1ccc(C=Nc2ccc3c(c2)Cc2ccccc2-3)c(Cl)c1 | 6.77% |
| Cc1sc2ncnc(Sc3nc4ccccc4s3)c2c1C | 17.8% |
| CCCn1cnc2sc(C)c(-c3ccc(Cl)cc3)c2c1=O | 36.5% |
| COc1ccc2nc(C)cc(SCC(=O)Nc3ccccc3Br)c2c1 | -51.4% |
| COc1ccc2[nH]c(=O)c(CN(C3CCCC3)C(c3nnnn3Cc3ccccc3)C(C)C)cc2c1 (stereo unspecified) | 40.1% |
| COc1ccc(C2CC(c3cccs3)=NN2c2ccc(F)cc2)cc1OC (stereo unspecified) | 13.2% |

| Compound | induction |
| --- | --- |
| CCn1c(Cc2ccccc2)nnc1SCc1nc2ccccc2c(=O)[nH]1 | 2.09% |
| CCc1ccccc1NC(=O)/C(=C/c1ccccc1)c1ccccc1 | 65.2% (active) |
| COc1cccc(C2(NC(=O)c3cccc(N4CCCCS4(=O)=O)c3)CCCC2)c1 | -5.04% |
| Cc1ccc(OCCCn2c(=O)oc3ccccc32)cc1 | -12.8% |
| CC(C)c1nc(N2CCOCC2)c(C#N)c2c1COC(C)(C)C2 | -103% |
| COc1cccc(-c2nc3cc(C)ccc3o2)c1 | 3.47% |
| O=C(Nc1cccc2ccccc12)C1CCN(C(=O)c2cccc(Cl)c2)CC1 | -52% |
| O=C(Nc1ccccc1N1CCN(c2ccccc2)CC1)c1cccc(F)c1 | 48.5% |
| O=c1c2ccccc2c(-c2ccccc2)nn1-c1ccccn1 | 11.6% |
| COc1cc(OC)c(NC(=O)c2ccc(Br)o2)cc1Cl | -17.9% |
| Cc1ccc(-c2c(C)[nH]n3c(=O)c4c(nc23)CCC4)cc1 | -89.9% |
| COCCn1c(=O)n(CC(=O)N2CCN(c3ccccc3F)CC2)c2cccnc21 | 0.09% |
| CCOC(=O)C(C)n1nc(-c2ccccc2)c2ccccc2c1=O (stereo unspecified) | 49.3% |
| Cc1ccc(-n2c(SCC(=O)Nc3ccc4c(c3)OCO4)nnc2-c2ccccn2)cc1 | 4.01% |
| CCOc1ccc(/C=N/NC(N)=S)cc1 | -0.15% |
| Cc1nc2nc(N)ccc2c(C)c1C | -9.42% |
| CCOc1ccc(/C=N/NC(=O)C(C)Sc2ccccn2)cc1OCC (stereo unspecified) | 13.9% |
| Cc1cc(-c2cncnc2C2CCCN(CC(=O)Nc3cc(C)on3)C2)on1 (stereo unspecified) | 0.23% |
| CCn1c(SCC(=O)Nc2cc(Cl)ccc2Cl)nc2sc(C)c(C)c2c1=O | 8.59% |
| CCCNC(=O)C1COc2ccccc2O1 (stereo unspecified) | -4.2% |
| O=C(Cn1nc(-c2cccnc2)oc1=O)N1CCCC1 | -282% |
| CCOC(=O)C1=C(CN2CCCCCC2)NC(=O)NC1c1cccc([N+](=O)[O-])c1 (stereo unspecified) | -9.45% |
| CCC1(CC)Cc2ccccc2-c2nc3ccccc3c(=O)n21 | 22.9% |
| COc1cccc(NC(=O)c2ccccc2SC)c1 | 61.4% (active) |
